Rows were chosen to be rich in hits. Some 2.4% of all compounds tested hit in one or more screens of this group.
eIF4E-4G inh = eIF4E–eIF4G protein interaction inhibitors, primary screen, biochemical, uHTS, TR-FRET, eIF4GI fragment; 220,000 compounds, 0.37% hits; Eukaryotic translation initiation factor 4E (Mus musculus) + Eukaryotic translation …; AID 782, 2007; TR-FRET eIF4E-eIF4GI(517-606) binding, 2 h; inhibition, % at 21.7 µM;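 active means inhibition above about 30%, limit read from the data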;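 further: 0% = full FRET control wells and 100% = background wells lacking eIF4GI fragment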
MLLE-PAM2 inh = inhibitors of PABP1 MLLE–PAM2 peptide binding, primary screen, biochemical, fluorescence polarization, FITC-PAM2, GST-MLLE | inhibition, % at 20 µM | 360,000 compounds, 0.36% hits | AID 588489, 2011; in the data active means inhibition above about 35%, passing the limit was not always enough;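 further: plate controls were DMSO wells with GST-MLLE for no effect and wells lacking GST-MLLE protein for full effect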
eIF4H FP inh = human eIF4H binding inhibitors, primary screen, translation initiation inhibitor project, biochemical, uHTS, fluorescence polarization; Eukaryotic translation initiation factor 4H (Homo sapiens), Q15056; 290,000 compounds, 0.94% hits; inhibition, % at 35 µM; eIF4H fluorescence polarization binding assay;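 further: calls also rest on retests at 20 µM and on dose response follow-up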
M18AAP inhibitor = PfM18AAP inhibitors, malaria aminopeptidase, primary screen, biochemical, QFRET, recombinant enzyme; 290,000 compounds, 1.2% hits; AID 1822, 2009; H-Glu-NHMec fluorogenic cleavage; inhibition, % at 7.35 µM; M18 aspartyl aminopeptidase (Plasmodium falciparum 3D7);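 active means inhibition above the campaign mean inhibition over all tested compounds plus 3 SD, cut at about 28% in these data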;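 further: 0% = plate median of test compound wells and 100% = 2 mM ZnCl2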
PABP FP inh = PABP poly(A) RNA binding inhibitors, primary screen, biochemical, fluorescence polarization, uHTS | 290,000 compounds, 1% hits | AID 2014, 2009 | Polyadenylate-binding protein 1 (Homo sapiens), P11940 | inhibition, % at 35 µM;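 further: calls also rest on retests at 20 µM and on dose response follow-up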
PERK inh = block of dimerizer-induced PERK translation repression, primary screen, PERK inhibitor project, CHO PERK-DD cells, SEAP luminescence, HTS. 220,000 compounds, 0.17% hits. Eukaryotic translation initiation factor 2-alpha kinase 3 (Homo sapiens), Q9NZJ5. AID 1416, 2008. inhibition, % at 5.6 µM. CHO PERK-DD fusion, SEAP luminescence translation reporter;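 active means inhibition above the mean inhibition of all tested compounds plus 3 SD, set separately per screening campaign, cut at about 2.9% in these data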;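 further: PERK kinase domain activated by AP20187 dimerizer at 100 nM; 0% = DMSO with dimerizer and 100% = rapamycin at 8.4 µM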
The depositor's hits bear a star; ? = inconclusive; · = no result given; + = active, no number; [ ] = another dose, or the depositor's remark. Unless noted, how the calls were made is not given here.

SMILES	eIF4E-4G inh	MLLE-PAM2 inh	eIF4H FP inh	M18AAP inhibitor	PABP FP inh	PERK inh
COc1cc(/C=C2\SC(=O)N(Cc3ccc(Cl)cc3)C2=O)cc([N+](=O)[O-])c1O	61*	-5	15	3	5	0
N#C/C(=N/Nc1ccc(OC(F)(F)F)cc1)C(N)=S	7	41*	-7	2	0	0
CCCCNC(=O)CC1S/C(=N/N=C/c2ccc(OC)cc2)NC1=O (stereo unspecified)	-2	-14	10*	7	84	1
CCOC(=O)CC1=C(C(=O)OCC)C(c2ccc(C)o2)C(C#N)=C(N)O1 (stereo unspecified)	-1	50*	92*	4	79*	0
COc1ccccc1CNC(=O)N1CCN(c2ccccc2Cl)CC1	·	9	-4	0	5	·
COC(=O)CSc1ncnc2c1sc1nc3c(cc12)COC(C)(C)C3	0	-9	+	-3	94	1
CCN1CCc2c(sc3c2c(NCc2ccco2)nc2nnnn23)C1	6	-17	57*	14	81*	1
CC(=O)Nc1ccc(NC(=O)C(C)n2nc(C)c([N+](=O)[O-])c2C)cc1 (stereo unspecified)	2	-2	-4	-4	-6	3.0*
COc1ccccc1/C=c1\sc2nc(-c3ccco3)nn2c1=O	9	-3	90*	-1	62*	1
O=C(NN=C1CCN(Cc2ccccc2)CC1)c1ccccc1O	-1	3	-7	10	-4	0
CCc1noc(C)c1C(=O)Nc1nc2c(C)cc(C)cc2s1	·	18	·	·	·	·
CCNC(=S)NNC(=O)CSc1nc2ccccc2[nH]1	0	-17	-4	18	4	1
N#Cc1c(SCC(=O)Nc2nc3ccccc3s2)sc2c(O)cc(=O)[nH]c12	·	-3	·	·	·	·
COc1ccc(C(CC(=O)N2CCCCC2)c2c(OC)cc(OC)c3c(-c4ccccc4)cc(=O)oc23)cc1 (stereo unspecified)	26	1	·	·	·	·
O=C1CNC(=S)N1CCOc1ccccc1	8	-11	-6	1	-8	0
Cc1nnc(N/N=C/c2cccc(C(F)(F)F)c2)n1N	·	0	-4	2	-6	·
O=C(N/N=C/c1ccc(OC(=O)c2ccccc2Cl)cc1)c1cc(O)cc(O)c1	·	0	92*	3	91*	·
CSc1ccc(CCNS(=O)(=O)c2csc(C(N)=O)c2)cc1	·	-11	-20	-4	-6	·
Cc1nc2ccccn2c1C(=O)NNC(=S)Nc1ccccc1	7	-7	-1	17	4	0
CC(C)c1ccccc1-n1c(SCC(=O)N2CCc3ccccc3C2)nc2ccccc2c1=O	-3	0	5	-9	120*	-1
O=C(NC1CCCCCC1)C(=S)NC1CCCCC1	-8	15	-14	30*	-2	1
CC(C)CCOCC(O)CCC(=O)NNC(=S)Nc1ccccc1 (stereo unspecified)	3	-2	-2	8	-10	1
Cc1cccn2cc(CCNS(=O)(=O)c3cccc([N+](=O)[O-])c3)nc12	-6	-2	5	5	-7	1
Cc1nnc(-c2ccco2)c2cn(-c3cccc(Br)c3)nc12	0	-68	64*	7	-10	1
Cc1cccc(-n2[nH]c(C)c(C=Nc3ccc4[nH]c(=O)[nH]c4c3)c2=O)c1	5	17	61*	-18	85*	1
SMILES	eIF4E-4G inh	MLLE-PAM2 inh	eIF4H FP inh	M18AAP inhibitor	PABP FP inh	PERK inh
Cc1ccc(CN(C)C(=O)COC(=O)CSc2ccc([N+](=O)[O-])cc2)cc1	·	43*	·	·	·	·
Cc1nc2cc(NC(=O)C3COc4ccccc4O3)ccc2s1 (stereo unspecified)	6	-101	-2	1	55*	0
O=C1/C(=C\c2ccco2)SC(=S)N1c1ccc(O)cc1	-2	25	81*	31*	3	1
C/C(=N\NC(=O)c1ccccc1O)c1ccc(NC(=O)Cc2ccccc2)cc1	·	-2	7	18	7	·
C[C@H](CO)N1C[C@H](C)[C@@H](CN(C)S(=O)(=O)c2ccccc2)Oc2ccc(NS(=O)(=O)c3cn(C)cn3)cc2C1=O	·	-2	·	·	·	·
Cc1ccc(C23CC4CC(CC(CC(=O)N5CCOCC5)(C4)C2)C3)cc1	6	1	-1	5	-1	-1
COc1cccc(NC(=O)CSc2nnc(-c3ccco3)c(-c3ccco3)n2)c1	·	26	83*	7	44*	·
Cc1nc(C(C)N(C)Cc2nc(-c3ccc4c(c3)OCO4)no2)c(C)s1 (stereo unspecified)	0	18	-10	0	5	3.0*
Cc1ccnc(N2C(=O)c3cccc4c([N+](=O)[O-])ccc(c34)C2=O)c1	7	63*	77*	-1	14*	1
Cc1nn(-c2ccccc2)c(Cl)c1/C=N/Nc1ccc(S(=O)(=O)Nc2ccccc2C(=O)O)cc1[N+](=O)[O-]	26	-7	92*	1	54*	0
O=C(CSc1nccn(-c2ccc(Br)cc2)c1=O)NC1CCCC1	·	45*	·	·	·	·
COCCN(C(=S)Nc1c(C)cccc1C)C(C)c1cccnc1 (stereo unspecified)	4	14	-5	2	-8	1
CCOc1ccc(/C=C2\SC(=S)N(N3C(=O)C4CC4C3=O)C2=O)cc1 (stereo unspecified)	6	10	-8	31*	4	1
N#CC1=C(N)OC2=C(CC/C2=C\c2ccccc2Cl)C1c1ccccc1Cl (stereo unspecified)	4	102	59	-2	9.1*	0
Cn1c(SCC(=O)N2CCCC2=O)nnc1-c1ccccc1F	-1	11	3	-12	7	0
CN1/C(=C\C=N\NC(=O)c2ccccc2Br)C(C)(C)c2ccccc21	0	1	?	31*	-1	0
CCn1c(O)c(N=NC(=O)CNc2cccc(C)c2)c2ccccc21	-4	5	-6	6	6	0
COC(=O)c1[nH]c2ccc(C)cc2c1NC(=O)CCN1CCN(C2CCCCC2)CC1	-6	·	2	2	-5	-2
COc1ccc([C@H]2CC(=O)C=C(c3ccc(C(=O)O)cc3)C2)cc1OC	·	3	·	·	·	·
COc1cccc(/C=C2/CCC(CN(C)C)C2=O)c1 (stereo unspecified)	·	28	·	·	·	·
Nc1ccc2c(c1Cl)C(=O)c1ccc(N)c(Cl)c1C2=O	19	28	109*	3	79*	0
O=[N+]([O-])c1ccc(N2CCN(c3ccccc3Cl)CC2)cn1	·	-17	-3	32*	5	·

Compound activity as filed in PubChem BioAssay.
